18 molecules from PubChem BioAssay AID1053124 (Broad Institute, 2014) can be followed below.

Entries with a potency or affinity are not part of this list. A number with no mark means an inactive call.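 How the source made its calls: active means cell killing whose fitted half-effect concentration is at most twice the top valid dose tested; inconclusive means flat curve with 30 to 70% killing, or a poor fit; inactive means effect in the rising direction, plus the rest.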

A short description of this experiment: viability loss in A549 lung cells – cell-based, ATP luminescence, cherry-pick, set 2, cytotoxicity control, dose response (AID 1053124).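 Further: 0% = neutral control wells and -100% = mitoxantrone 10 µM positive control.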 The conditions noted are these: ATP luminescence (CellTiter-Glo), 72 h; series mostly up to 26 µM; activity change, negative = cytotoxicity: at the top concentration. (ATP-based viability assays read luminescence as a measure of living cells.)
`Cc1cc(-c2ccccc2)c2ccc(NC(=O)C(C)(C)C)nc2n1`: the “activity change, negative = cytotoxicity” value is -7.08%.
The result for `Cc1cc(OC(=O)c2ccccc2Cl)ccc1N1C(=O)CCC1=O` reads -0.659%; that for `CC1CCCCC1NC(=O)CN1C(=O)c2cccc(N)c2C1=O` (stereo not drawn), -6.1%.
Turning to `Cc1ccc2[nH]c3ccccc3c(=O)c2c1`, the “activity change, negative = cytotoxicity” value was -6.97%.
Take `CC(=O)c1cc2c(ccc3ccccc32)oc1=O`: the “activity change, negative = cytotoxicity” value was -2.08%.
As for `Cc1c(C(=O)NCc2ccc(Cl)c(Cl)c2)sc(=O)n1Cc1cccc(F)c1`, the “activity change, negative = cytotoxicity” value is -10.2%.
For the molecule `CSCCC1(C(=O)O)NC(c2ccccc2O)C2C(=O)N(C(C)C)C(=O)C21` (stereo not drawn), the “activity change, negative = cytotoxicity” value was 2.79%.
Take `Cc1cc(-n2c(=O)c(C#N)cc3c(=O)n4ccccc4nc32)no1`: the “activity change, negative = cytotoxicity” value was -5.71%.
As to `Cc1ccc(C(=O)OCC(=O)Nc2c(C)nn(-c3ccccc3)c2C)c(O)c1`, the “activity change, negative = cytotoxicity” value is -3.16%.
The figure for `O=C(O)c1cccc(Nc2nc(-c3cc4ccccc4oc3=O)cs2)c1` is -7.33%; for `Clc1cccc(CN2CCN(Cc3nc(CCc4ccccc4)no3)CC2)c1` it is -8.4%; for `Cc1cc(=O)oc2cc(OC(=O)c3cncc(Br)c3)ccc12` it is -8.82%.
Turning to `N#Cc1c2ccc(OCC(N)=O)cc2n2ccccc12`, the “activity change, negative = cytotoxicity” value is -14.9%.
For `N#Cc1c(NCCCO)nc(NCc2ccccc2)c2c1CCN(Cc1ccccc1)C2`, the “activity change, negative = cytotoxicity” value was 0.764%.
The figure for `Cc1ccc(S(=O)(=O)c2cc3c(=O)n4ccccc4nc3n(C)c2=N)cc1` is -8.01%; for `O=c1oc2cc(O)ccc2cc1S(=O)(=O)c1ccccc1` it is -15%; for `O=C(NNc1cc(N2CCCC2)nc(N2CCCC2)n1)c1ccc([N+](=O)[O-])cc1` it is -12.8%.
The result for `CCOC(=O)c1cc2c(=O)n3cccc(C)c3nc2n(CC(C)C)c1=NC(=O)c1ccco1` reads -14.7%.
